The results in this text go back to PubChem BioAssay (Tox21).

A short description of assay [1]: A CellTox Green Cytotoxicity Assay to monitor cytotoxicity in HEK293 cells - 32 hour (AID 1224881). Further: nearly all actives have a fitted effect of over 40% in size. Summed up: (§1)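 Read-out: fluorescence of a cell-impermeant cyanine dye staining DNA of dead cells, proportional to cytotoxicity. HEK293, 600 cells/well with reagent, compound (23 nL DMSO) added after 5 h; reads at 0, 8, 16, 24, 32, 40 h.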
Assay [2] in a line: A CellTox Green Cytotoxicity Assay to monitor cytotoxicity in HepG2 cells - 0 hour (AID 1224882). Further: nearly all actives have a fitted effect of over 35% in size. Summed up: (§2)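 HepG2, 600 cells/well premixed w/ CellTox Green; 5 h settle, 37 C/5% CO2; pintool cpd add (DMSO); 37 C, 40 h; fluorescence read at 0, 8, 16, 24, 32, 40 h.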
Assay [3] in a line: A CellTox Green Cytotoxicity Assay to monitor cytotoxicity in HepG2 cells - 32 hour (AID 1224883). Further: nearly all actives have a fitted effect of over 50% in size. Summed up: as §2
Assay [4] can be described thus: A CellTox Green Cytotoxicity Assay to monitor cytotoxicity in HEK293 cells - 8 hour (AID 1224884). Further: nearly all actives have a fitted effect of over 35% in size. In short, it runs like this: as §1
The nature of assay [5]: qHTS RealTime-Glo MT Cell Viability Assay in HepG2 cells - 16 hour (AID 1224885). Further: nearly all actives have a fitted effect of over 50% in size. In short, it runs like this:
(§3)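 Viability was tracked continuously by NanoLuc luminescence from prosubstrate reduced by living HepG2 cells, at successive time points over 40 h of compound exposure. Cells with reagent were preincubated 5 h at 37 °C before compound addition.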
(In general: qHTS replaces the single test concentration by a dilution series.)

The nature of assay [6]: qHTS RealTime-Glo MT Cell Viability Assay in HEK293 cells - 24 hour (AID 1224886). Further: top concentration of the series differs between compounds; nearly all actives have a fitted effect of over 50% in size. Summed up: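 Viability tracked continuously by luminescence as live cells reduce a prosubstrate for NanoLuc; HEK293 cells preincubated 5 h, compound-treated at 37 C, and read at 0, 8, 16, 24, 32 and 40 h.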
Assay [7] can be described thus: qHTS RealTime-Glo MT Cell Viability Assay in HEK293 cells - 8 hour (AID 1224887). Further: top concentration of the series differs between compounds; nearly all actives have a fitted effect of over 50% in size. In short, it runs like this:
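Luminescence readout at each listed time point; HEK293, 600 cells/well, RealTime-Glo MT reagent added with cells; compounds pinned (23 nL in DMSO) after 5 h at 37 C; continuous culture at 37 C.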

The nature of assay [8]: A CellTox Green Cytotoxicity Assay to monitor cytotoxicity in HEK293 cells - 16 hour (AID 1224888). Further: nearly all actives have a fitted effect of over 35% in size. In short, it runs like this:
as §1

Assay [9] is described as follows: qHTS RealTime-Glo MT Cell Viability Assay in HepG2 cells - 0 hour (AID 1224889). Further: nearly all actives have a fitted effect of over 50% in size. In short, it runs like this:
as §3

A short description of assay [10]: A CellTox Green Cytotoxicity Assay to monitor cytotoxicity in HepG2 cells - 8 hour (AID 1224890). Further: nearly all actives have a fitted effect of over 45% in size. Summed up:
as §2

Assay [11] is described as follows: qHTS assay to identify small molecule HDAC inhibitors (AID 1259364).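 Further: wild-type HCT-116 cells with endogenous class I/II HDAC activity; top concentration of the series differs between compounds; nearly all actives have a fitted effect of over 45% in size.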 In short, it runs like this:
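HCT-116 (wild type), 1,500 cells/well, overnight; compound 2 hr 37C 5% CO2; HDAC-Glo I/II reagent 30 min RT; luminescence readout.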

Assay [12] in a line: qHTS assay to identify small molecule HDAC inhibitors - cell viability counter screen (AID 1259365). Summed up:
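Wild-type HCT-116 cells, 1,500/well, cultured overnight, then compound-treated 2 h at 37 C. Viability measured as ATP luminescence with CellTiter-Glo after 30 min at room temperature.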

Assay [13] is described as follows: qHTS assay to identify small molecule agonists of the sonic hedgehog signaling (Shh) pathway - cell viability counter screen (AID 1259366). Further: nearly all actives have a fitted effect of over 50% in size. Summed up:
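NIH/3T3-derived Gli1-Luc reporter cells, 2,000 per well, received compound after 4 h and were treated about 23 h at 37C. Viability measured in the same wells by CellTiter-Fluor fluorescence after 1 h.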

A short description of assay [14]: qHTS assay to identify small molecule antagonists of the sonic hedgehog signaling (Shh) pathway - cell viability counter screen (AID 1259367). Further: nearly all actives have a fitted effect of over 55% in size. Further: potency means the concentration at half of the fitted maximal effect. Summed up:
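Conditioned medium drove Shh signaling in 3T3 Gli1-Luc cells exposed to compounds at 37C and 5% CO2. Viability was determined from CellTiter-Fluor fluorescence, with reagent incubated 1 hr after 23 hr of treatment.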

A short description of assay [15]: qHTS assay to identify small molecule agonists of the sonic hedgehog signaling (Shh) pathway (AID 1259368; calls by dose curve;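 further: NIH/3T3-derived 3T3Gli1-Luc cells carrying a stable Gli1-driven firefly luciferase reporter; series mostly up to about 92 µM; nearly all actives have a fitted effect of over 15% in size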). Summed up:
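Read-out: firefly luciferase luminescence from a Gli1 response element reporter stably integrated in NIH/3T3-derived 3T3Gli1-Luc cells, measured 30 min at room temperature after reagent addition. Compound exposure lasted 24 hr at 37 C, 5% CO2.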

Assay [16] is described as follows: qHTS assay to identify small molecule antagonists of the androgen receptor (AR) signaling pathway using the MDA cell line in the presence of 0.5 nM R1881 - cell viability counter screen (AID 1259242). Further: nearly all actives have a fitted effect of over 45% in size. Summed up: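 Live-cell protease fluorescence, CellTiter-Fluor, 30 min at 37C. Cells: MDA-kb2, 3,000/well, preincubated 5 hr. Compounds plus 0.5 nM R1881 final, 16 hr, 37C, 0% CO2.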

The target of assay [17] is Estrogen receptor (Homo sapiens) (UniProt P03372). The assay can be described thus: qHTS assay to identify small molecule antagonists of the estrogen receptor alpha (ER-alpha) signaling pathway using the BG1 cell line in the presence of 0.1 nM 17-beta-estradiol (AID 1259244). Further: nearly all actives have a fitted effect of over 50% in size. Further: potency means the concentration at half of the fitted maximal effect. Summed up: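 Luminescence after ONE-Glo (30 min, room temperature) measured ERE-luciferase activity in VM7Luc4E2 cells treated 22 h with compound and 0.1 nM final 17beta-estradiol as stimulator.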

Assay [18] in a line: qHTS assay to identify small molecule antagonists of the estrogen receptor alpha (ER-alpha) signaling pathway using the BG1 cell line in the presence of 0.1 nM 17-beta-estradiol - cell viability counter screen (AID 1259241). Further: nearly all actives have a fitted effect of over 40% in size. Summed up: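 VM7Luc4E2 cells (endogenous full-length ER-alpha, 4xERE-luciferase), cultured 5 days in charcoal-stripped serum, exposed to compounds with 0.1 nM 17beta-estradiol (final) for 22 hr at 37C. Viability read in same wells as live-cell protease fluorescence after 30 min.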

Assay [19] can be described thus: qHTS assay to identify small molecule phospholipidosis (PLD) inducers (AID 1259344; active means well fitted curve in the direction sought with a large enough effect; an effect the other way counts as inactive or inconclusive). Summed up: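 After 4 h attachment on collagen I, HepG2 cells were dosed with compound alongside LipidTOX Red, kept 24 h at 37 C, fixed, and imaged for lamellar phospholipid pits.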

Results filed as inconclusive are left out. Activity calls are given as the source filed them. Unless noted, the call rests on the fitted dose curve; in most records, active means well fitted curve in the direction sought with a large enough effect in the repeat runs; inconclusive means weak or mixed curves; inactive means no such curve, though single readings can be large; an effect the other way counts as inactive or inconclusive.

Sequence of Estrogen receptor (Homo sapiens) (P03372 whole entry, looked up): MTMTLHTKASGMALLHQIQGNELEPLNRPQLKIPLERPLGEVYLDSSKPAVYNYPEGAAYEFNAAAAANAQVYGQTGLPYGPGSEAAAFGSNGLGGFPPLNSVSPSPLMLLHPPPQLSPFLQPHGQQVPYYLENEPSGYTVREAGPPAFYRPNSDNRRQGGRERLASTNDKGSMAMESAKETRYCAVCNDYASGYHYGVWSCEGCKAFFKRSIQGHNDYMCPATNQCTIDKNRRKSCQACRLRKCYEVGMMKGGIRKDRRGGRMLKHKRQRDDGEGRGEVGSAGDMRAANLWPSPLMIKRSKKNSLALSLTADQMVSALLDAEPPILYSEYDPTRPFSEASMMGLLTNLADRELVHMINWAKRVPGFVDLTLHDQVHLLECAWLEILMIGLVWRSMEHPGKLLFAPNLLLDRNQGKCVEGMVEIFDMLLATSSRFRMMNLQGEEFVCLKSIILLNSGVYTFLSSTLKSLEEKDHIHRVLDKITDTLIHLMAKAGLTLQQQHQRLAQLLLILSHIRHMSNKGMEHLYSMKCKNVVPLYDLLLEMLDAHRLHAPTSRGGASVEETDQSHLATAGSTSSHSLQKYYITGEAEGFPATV

As to `CCCCCCCC/C=C\CCCCCCCCO`, the Potency result in assay [1], in [2], in [3], in [4], in assay [5] and in assay [6] was “inactive” throughout. Further, the Potency result in [7], in assay [8], in assay [9], in assay [10], in assay [11] and in assay [12] was “inactive” throughout. Moreover, the Potency result in assay [13], in [14] and in [15] was “inactive” each time.
For the molecule `CC(O)c1ccccc1` (centres undefined), the Potency result in assay [1], in [2], in assay [3], in [4], in assay [5] and in [6] was “inactive” in each case. Further, the Potency entry in assay [7], in assay [8], in assay [9], in [10], in assay [16] and in [17] was “inactive” in each case. The Potency result in assay [11], in assay [12], in [13], in assay [14] and in [15] was “inactive” throughout.
Take `COC(=O)CCS`: the Potency result in assay [1], in assay [2], in [3], in assay [4], in assay [5] and in [6] was “inactive” throughout. For the same molecule, the Potency entry in assay [8], in assay [9], in assay [10], in assay [16], in assay [17] and in assay [11] was “inactive” in each case. The Potency entry in assay [12], in assay [13], in assay [14] and in assay [15] was “inactive” in each case.
As for `c1ccc(C[n+]2cccc3ccccc32)cc1`, the Potency result in [1], in [2], in assay [3], in assay [4], in assay [5] and in assay [6] was “inactive” throughout. The Potency result in assay [7], in assay [8], in assay [9], in [18], in assay [11] and in [12] was “inactive” in each case. Moreover, the Potency result in assay [13] and in assay [15] was “inactive” in each case. For the same molecule, the Potency in assay [17] was 27.3 µM (active).
For `CC(=O)c1ccc([N+](=O)[O-])cc1`, the Potency entry in [1], in assay [2], in [3], in [4], in [5] and in assay [6] was “inactive” throughout. Also, the Potency entry in assay [7], in assay [8], in [9], in assay [10], in assay [18] and in assay [16] was “inactive” in each case. Also, the Potency result in assay [11], in [12], in assay [13], in assay [14] and in assay [15] was “inactive” in each case.
For `Oc1cccc(O)c1O`, the Potency result in [1], in assay [2], in [3], in assay [4], in [5] and in assay [6] was “inactive” throughout. Further, the Potency entry in assay [7], in assay [8], in [9], in assay [17], in assay [19] and in [11] was “inactive” in each case. Besides, the Potency entry in assay [12] and in assay [15] was “inactive” each time. Also, the Potency in assay [14] was 48.1 µM (active).
Regarding `O=C(O)c1ccc(OCCCOc2ccc(C(=O)O)cc2)cc1`, the Potency result in assay [1], in assay [2], in assay [3], in [4], in [5] and in [6] was “inactive” in each case. The Potency entry in [7], in assay [8], in assay [9], in assay [18], in assay [16] and in [19] was “inactive” throughout. Besides, the Potency result in assay [11], in assay [12], in assay [13], in assay [14] and in [15] was “inactive” each time.
Turning to `CN(C)CCN1C(=O)c2ccccc2N(C)c2ccccc21`, the Potency entry in [1], in assay [2], in [3], in assay [4], in assay [5] and in assay [6] was “inactive” each time. Further, the Potency result in assay [7], in [9], in [10], in [16], in assay [17] and in [19] was “inactive” each time. Besides, the Potency entry in assay [11], in assay [12], in assay [13], in [14] and in assay [15] was “inactive” each time.
